Assay results reported in PubChem BioAssay AID1159580 (chemical genetic matrix, 2015).
Hit rate of the full screen: of about 5,500 compounds, about 2,000 (36%) were called active. Inconclusive results (about 18%) are left out. Cut-off read from the data, not from the text of the source: active = normalized growth mostly below about 0.91 (no sharp cut-off); inconclusive = no clear call, values can overlap the other calls; inactive = mostly above about 0.92. The list shows a part of the results.

Assay: chemical genetic growth profiling, strain panel (AID 1159580);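 note: tested at 20 µM; growth read once vehicle control cultures reached saturation at 30 °C; 1 = growth at the plate median or of vehicle wells; lower values mean less growth of the strain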
Conditions: growth OD
[1] = S. cerevisiae deletion strains, locus YAL013W, strain DEP1, stronger effect = lower value
[2] = S. cerevisiae deletion strains, locus YBR229C, strain ROT2, stronger effect = lower value
[3] = S. cerevisiae deletion strains, locus YCL061C, strain MRC1, stronger effect = lower value
[4] = S. cerevisiae deletion strains, locus YDL101C, strain DUN1, stronger effect = lower value
[5] = S. cerevisiae deletion strains, locus YDR150W, strain NUM1, stronger effect = lower value
[6] = S. cerevisiae deletion strains, locus YEL061C, strain CIN8, stronger effect = lower value
[7] = S. cerevisiae deletion strains, locus YGR078C, strain PAC10, stronger effect = lower value
[8] = S. cerevisiae deletion strains, locus YHR030C, strain SLT2, stronger effect = lower value
[9] = S. cerevisiae deletion strains, locus YHR087W, strain rtc3, stronger effect = lower value
[10] = S. cerevisiae deletion strains, locus YJR043C, strain POL32, stronger effect = lower value
[11] = S. cerevisiae deletion strains, locus YJR075W, strain HOC1, stronger effect = lower value
[12] = S. cerevisiae deletion strains, locus YLR039C, strain RIC1, stronger effect = lower value
[13] = S. cerevisiae deletion strains, locus YLR058C, strain SHM2 (second series), stronger effect = lower value
[14] = S. cerevisiae deletion strains, locus YLR085C, strain ARP6, stronger effect = lower value
[15] = S. cerevisiae deletion strains, locus YLR262C, strain YPT6, stronger effect = lower value
[16] = S. cerevisiae deletion strains, locus YML094W, strain GIM5, stronger effect = lower value
[17] = S. cerevisiae deletion strains, locus YMR219W, strain ESC1, stronger effect = lower value
[18] = S. cerevisiae deletion strains, locus YMR263W, strain SAP30, stronger effect = lower value
[19] = S. cerevisiae deletion strains, locus YNL153C, strain GIM3, stronger effect = lower value
[20] = S. cerevisiae deletion strains, locus YNL298W, strain CLA4 (second series), stronger effect = lower value
[21] = S. cerevisiae deletion strains, locus YNL322C, strain KRE1, stronger effect = lower value
[22] = S. cerevisiae deletion strains, locus YNR030W, strain Alg12, stronger effect = lower value
[23] = S. cerevisiae deletion strains, locus YOL006C, strain TOP1, stronger effect = lower value
[24] = S. cerevisiae deletion strains, locus YPL055C, strain LGE1, stronger effect = lower value
[25] = S. cerevisiae deletion strains, locus YPL241C, strain CIN2, stronger effect = lower value
[26] = S. cerevisiae deletion strains, locus YPR135W, strain CTF4, stronger effect = lower value
[27] = S. cerevisiae strains, strain wild type, stronger effect = lower value
[28] = S. cerevisiae deletion strains, locus YDL134C, strain PPH21, stronger effect = lower value

Measured: normalized growth

CSc1cccc(NC(=S)N=CN(C)C)c1
inactive: [1] 0.977 | [2] 1.01 | [3] 0.954 | [4] 0.944 | [5] 0.974 | [6] 0.997 | [7] 0.977 | [8] 0.882 | S. cerevisiae deletion strains, locus YJL187C, strain SWE1, stronger effect = lower value 0.988 | [10] 0.961 | [11] 1.05 | [13] 1.03 | [15] 0.932 | [16] 0.96 | [17] 1 | [18] 0.983 | S. cerevisiae deletion strains, locus YNL128W, strain TEP1, stronger effect = lower value 0.962 | [19] 0.963 | [21] 1 | [22] 0.958 | [24] 1.02 | [25] 0.898 | [26] 0.787 | [27] 0.933
active: [9] 1.12 [resistant] | [12] 0.73 | [14] 0.618 | [20] 0.798 | [23] 0.393

COc1ccccc1Oc1ccc(C(F)(F)F)cc1NC(=O)NC(=O)c1ccccc1F
inactive: [1] 0.997 | [2] 1 | [3] 0.972 | [4] 0.968 | [28] 0.984 | [5] 1.02 | [6] 0.979 | [7] 0.979 | [8] 1 | [9] 1.06 | [10] 0.984 | [11] 1.02 | [12] 0.964 | [13] 1 | [14] 1.02 | [15] 1.02 | [16] 1.02 | [17] 0.994 | [18] 1.01 | [19] 1 | [20] 0.958 | [21] 0.995 | [22] 1.03 | [23] 0.966 | [24] 1.04 | [25] 0.992 | [26] 0.957 | [27] 0.974

COc1ccc(CCNc2ccc(C(F)(F)F)cc2N)cc1OC
inactive: [1] 1 | [2] 0.998 | [3] 1 | [4] 0.974 | [28] 1.02 | [5] 0.911 | [6] 1.02 | [7] 0.985 | [8] 0.903 | [9] 1.04 | [10] 0.996 | [11] 1.02 | [12] 0.988 | [13] 1.01 | [14] 0.961 | [15] 0.946 | [16] 0.972 | [17] 0.994 | [18] 0.918 | [19] 0.988 | [20] 0.966 | [21] 1.01 | [22] 0.974 | [23] 1.01 | [24] 0.893 | [25] 0.93 | [26] 0.842 | [27] 1.01

Cc1cc(Oc2ccc(C(F)(F)F)cc2NS(C)(=O)=O)cc(C)c1Cl
inactive: S. cerevisiae deletion strains, locus YAR019C, strain CDC15, stronger effect = lower value 0.992 | S. cerevisiae deletion strains, locus YBL105C, strain PKC1, stronger effect = lower value 0.988 | S. cerevisiae deletion strains, locus YBR135W, strain CKS1, stronger effect = lower value 0.995 | S. cerevisiae deletion strains, locus YBR136W, strain MEC1, stronger effect = lower value 0.991 | S. cerevisiae deletion strains, locus YBR160W, strain CDC28, stronger effect = lower value 0.988 | S. cerevisiae deletion strains, locus YDL017W, strain CDC7, stronger effect = lower value 0.982 | S. cerevisiae deletion strains, locus YDL028C, strain MPS1, stronger effect = lower value 0.998 | [4] 0.979 | S. cerevisiae deletion strains, locus YDL108W, strain KIN28, stronger effect = lower value 0.995 | S. cerevisiae deletion strains, locus YDL132W, strain cdc53, stronger effect = lower value 0.989 | S. cerevisiae deletion strains, locus YDL214C, strain PRR2, stronger effect = lower value 0.961 | S. cerevisiae deletion strains, locus YDR052C, strain DBF4, stronger effect = lower value 0.996 | S. cerevisiae deletion strains, locus YDR054C, strain cdc34, stronger effect = lower value 0.995 | S. cerevisiae deletion strains, locus YDR226W, strain ADK1, stronger effect = lower value 0.979 | S. cerevisiae deletion strains, locus YDR477W, strain SNF1, stronger effect = lower value 0.978 | S. cerevisiae deletion strains, locus YER123W, strain YCK3, stronger effect = lower value 0.95 | S. cerevisiae deletion strains, locus YER133W, strain GLC7, stronger effect = lower value 0.974 | S. cerevisiae deletion strains, locus YFL009W, strain cdc4, stronger effect = lower value 0.995 | S. cerevisiae deletion strains, locus YFL029C, strain CAK1, stronger effect = lower value 0.981 | S. cerevisiae deletion strains, locus YFR003C, strain YPI1, stronger effect = lower value 0.986 | S. cerevisiae deletion strains, locus YFR019W, strain FAB1, stronger effect = lower value 0.984 | S. cerevisiae deletion strains, locus YFR028C, strain CDC14, stronger effect = lower value 0.995 | S. cerevisiae deletion strains, locus YGR040W, strain KSS1, stronger effect = lower value 0.985 | S. cerevisiae deletion strains, locus YGR052W, strain FMP48, stronger effect = lower value 0.986 | S. cerevisiae deletion strains, locus YGR092W, strain DBF2, stronger effect = lower value 0.889 | S. cerevisiae deletion strains, locus YHR079C, strain IRE1, stronger effect = lower value 0.873 | S. cerevisiae deletion strains, locus YHR082C, strain KSP1, stronger effect = lower value 1.03 | S. cerevisiae deletion strains, locus YHR205W, strain SCH9, stronger effect = lower value 0.902 | S. cerevisiae deletion strains, locus YIL147C, strain SLN1, stronger effect = lower value 0.993 | S. cerevisiae deletion strains, locus YJL095W, strain BCK1, stronger effect = lower value 0.891 | S. cerevisiae deletion strains, locus YJL128C, strain PBS2, stronger effect = lower value 0.947 | S. cerevisiae deletion strains, locus YJL157C, strain FAR1, stronger effect = lower value 0.963 | S. cerevisiae deletion strains, locus YJR016C, strain ILV3, stronger effect = lower value 0.986 | S. cerevisiae deletion strains, locus YJR066W, strain TOR1 (second series), stronger effect = lower value 0.928 | S. cerevisiae deletion strains, locus YJR066W, strain TOR1, stronger effect = lower value 1.01 | S. cerevisiae deletion strains, locus YKL048C, strain ELM1, stronger effect = lower value 0.985 | S. cerevisiae deletion strains, locus YKL067W, strain YNK1, stronger effect = lower value 0.957 | S. cerevisiae deletion strains, locus YKL101W, strain HSL1, stronger effect = lower value 0.961 | S. cerevisiae deletion strains, locus YKL193C, strain SDS22, stronger effect = lower value 0.989 | S. cerevisiae deletion strains, locus YKL203C, strain TOR2, stronger effect = lower value 1.02 | S. cerevisiae deletion strains, locus YLR133W, strain CKI1, stronger effect = lower value 0.96 | S. cerevisiae deletion strains, locus YLR403W, strain SFP1, stronger effect = lower value 0.939 | S. cerevisiae deletion strains, locus YML070W, strain DAK1, stronger effect = lower value 0.931 | S. cerevisiae deletion strains, locus YMR001C, strain CDC5, stronger effect = lower value 0.989 | S. cerevisiae deletion strains, locus YMR205C, strain PFK2 (second series), stronger effect = lower value 0.972 | S. cerevisiae deletion strains, locus YMR277W, strain FCP1, stronger effect = lower value 0.991 | S. cerevisiae deletion strains, locus YNL006W, strain LST8, stronger effect = lower value 0.983 | S. cerevisiae deletion strains, locus YNL020C, strain ARK1, stronger effect = lower value 0.914 | S. cerevisiae deletion strains, locus YNL161W, strain CBK1, stronger effect = lower value 0.985 | S. cerevisiae deletion strains, locus YNL183C, strain NPR1, stronger effect = lower value 0.981 | S. cerevisiae deletion strains, locus YNL207W, strain RIO2, stronger effect = lower value 0.987 | S. cerevisiae deletion strains, locus YNL222W, strain SSU72, stronger effect = lower value 0.996 | S. cerevisiae deletion strains, locus YNL307C, strain MCK1 (second series), stronger effect = lower value 0.939 | S. cerevisiae deletion strains, locus YOL078W, strain AVO1, stronger effect = lower value 0.995 | S. cerevisiae deletion strains, locus YOL136C, strain PFK27, stronger effect = lower value 0.939 | S. cerevisiae deletion strains, locus YOR061W, strain CKA2, stronger effect = lower value 0.923 | S. cerevisiae deletion strains, locus YOR119C, strain RIO1, stronger effect = lower value 1.04 | S. cerevisiae deletion strains, locus YOR231W, strain MKK1, stronger effect = lower value 0.902 | S. cerevisiae deletion strains, locus YOR329C, strain SCD5, stronger effect = lower value 0.984 | S. cerevisiae deletion strains, locus YPL031C, strain PHO85, stronger effect = lower value 0.971 | S. cerevisiae deletion strains, locus YPL153C, strain RAD53, stronger effect = lower value 0.981 | S. cerevisiae deletion strains, locus YPL204W, strain HRR25, stronger effect = lower value 0.947 | S. cerevisiae deletion strains, locus YPL209C, strain IPL1, stronger effect = lower value 0.987 | S. cerevisiae deletion strains, locus YPR025C, strain CCL1, stronger effect = lower value 0.993 | S. cerevisiae deletion strains, locus YPR106W, strain ISR1, stronger effect = lower value 0.985 | S. cerevisiae deletion strains, locus YPR111W, strain DBF20, stronger effect = lower value 0.973 | S. cerevisiae deletion strains, strain NNK1, stronger effect = lower value 0.984 | S. cerevisiae deletion strains, strain TSCII, stronger effect = lower value 0.993
active: [8] 0.802 | S. cerevisiae deletion strains, locus YLR113W, strain HOG1, stronger effect = lower value 0.75 | S. cerevisiae deletion strains, locus YPL256C, strain CLN2, stronger effect = lower value 0.827
